Results: PubChem BioAssay (Tox21)
Records with an inconclusive call do not appear. Activity calls are given as the source filed them. Unless noted, calls follow the shape of the dose curve; as a rule, active = well fitted curve in the direction sought with a large enough effect in the repeat runs; inconclusive = weak or mixed curves; inactive = no such curve, though single readings can be large; an effect the other way counts as inactive or inconclusive.

Assays:
[1] = qHTS assay for small molecules that induce genotoxicity in human embryonic kidney cells expressing luciferase-tagged ATAD5 (AID 651632); also: % is scaled to controls: 0 for no effect and ±100 for the full control effect; nearly all actives have a fitted effect of over 15% in size
How it was run: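 HEK293T cells carrying a luciferase reporter tagged to ATAD5 were exposed to compound or DMSO vehicle for 16 hr at 37C, 5% CO2. Amplite was added, and after 30 min at room temperature luciferase activity was read as a marker of ATAD5 induction.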

[2] = qHTS assay for small molecule agonists of the p53 signaling pathway - cell viability (AID 651633; calls by dose curve;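 also: p53RE-bla HCT reporter cells with a stable beta-lactamase p53 reporter; series mostly up to about 83 µM; % is scaled to controls: 0 for no effect and ±100 for the full control effect; nearly all actives have a fitted effect of over 30% in size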)
How it was run: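 p53RE-bla cells, seeded at 4,000 per well and rested 5 h at 37 C/5% CO2, received compounds in DMSO for 16 h at 37 C. CellTiter-Glo was then added, and luminescence was read after 30 min at room temperature to gauge cytotoxicity.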

[3] = qHTS assay for small molecule disruptors of the mitochondrial membrane potential - cell viability (AID 720634; calls by dose curve;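 also: human HepG2 liver cancer cells; series mostly up to about 83 µM; % is scaled to controls: 0 for no effect and ±100 for the full control effect; nearly all actives have a fitted effect of over 20% in size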)
How it was run: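 HepG2 cells seeded overnight at 37 C, then exposed to compound or DMSO for 1 hr at 37 C, 5% CO2. m-MPI dye added, then CellTiter-Glo for 30 min at room temperature; viability read as ATP luminescence.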

[4] = qHTS assay to test for compound auto fluorescence at 590 nm (red) in HepG2 cells (AID 720674); also: % is scaled to controls: 0 for no effect and ±100 for the full control effect
How it was run: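 Intrinsic compound fluorescence in the red window (Ex/Em 540/590 nm) is measured in attached HepG2 cells exposed for 1 hr, DMSO vehicle as baseline, benchmarked to Rose Bengal sodium.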

[5] = qHTS assay to test for compound auto fluorescence at 535 nm (green) in HepG2 cells (AID 720675); also: % is scaled to controls: 0 for no effect and ±100 for the full control effect
[6] = qHTS assay to test for compound auto fluorescence at 460 nm (blue) in HEK293 cells (AID 720678); also: % is scaled to controls: 0 for no effect and ±100 for the full control effect
How it was run: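 Auto fluorescence in the blue band was quantified as triamterene equivalency. HEK293 cells were seeded at 2,000/well, dosed after a 4-5 hr attachment, and kept overnight at 37C before the 405/460 nm reading.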

[7] = qHTS assay to test for compound auto fluorescence at 590 nm (red) in HEK293 cells (AID 720679); also: % is scaled to controls: 0 for no effect and ±100 for the full control effect
How it was run: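 Autofluorescence equivalency to Rose Bengal sodium, 540/590nm, in HEK293 cells exposed overnight to 23 nL compound per well.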

[8] = qHTS assay to test for compound auto fluorescence at 460 nm (blue) in HEK293 cell free culture (AID 720681); also: % is scaled to controls: 0 for no effect and ±100 for the full control effect
How it was run: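 Test compounds were pinned into cell-free culture medium (DMEM with 10% FBS) and fluorescence was read directly at Ex/Em 405/460 nm. Signals were expressed as fluorescence equivalents of triamterene, with DMSO vehicle as control.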

[9] = qHTS assay to test for compound auto fluorescence at 535 nm (green) in HEK293 cell free culture (AID 720682); also: % is scaled to controls: 0 for no effect and ±100 for the full control effect
How it was run: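 Read-out: 485/535 nm fluorescence intensity, calibrated against fluorescein. Medium only (DMEM + 10% FBS, no cells); test compound or DMSO vehicle added by pintool before plate reading.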

[10] = qHTS assay to test for compound auto fluorescence at 590 nm (red) in HEK293 cell free culture (AID 720683); also: % is scaled to controls: 0 for no effect and ±100 for the full control effect
How it was run: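 Tox21 10K library compounds were pinned into cell-free DMEM with 10% FBS and fluorescence was read at excitation 540 nm. Activity is expressed as Rose Bengal sodium equivalency.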

[11] = qHTS assay to test for compound auto fluorescence at 590 nm (red) in HepG2 cell free culture (AID 720684); also: % is scaled to controls: 0 for no effect and ±100 for the full control effect
How it was run: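 Red fluorescence (540 nm excitation, 590 nm emission) was measured after compound transfer into cell-free MEM supplemented with 10% FBS. Values are equivalencies against Rose Bengal sodium.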

[12] = qHTS assay to test for compound auto fluorescence at 460 nm (blue) in HepG2 cell free culture (AID 720685); also: % is scaled to controls: 0 for no effect and ±100 for the full control effect
How it was run: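 Compound (23 nL) or DMSO pinned into cell-free MEM with 10% FBS; blue fluorescence read at 405/460 nm excitation/emission, expressed as auto-fluorescence equivalency to triamterene.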

[13] = qHTS assay to test for compound auto fluorescence at 535 nm (green) in HepG2 cell free culture (AID 720686); also: % is scaled to controls: 0 for no effect and ±100 for the full control effect
[14] = qHTS assay to test for compound auto fluorescence at 460 nm (blue) in HepG2 cells (AID 720687); also: % is scaled to controls: 0 for no effect and ±100 for the full control effect
How it was run: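 Cells (2,000/well in MEM with 10% FBS) attached overnight at 37 C, then were exposed to compound or DMSO for 1 hr at 37 C, 5% CO2. Fluorescence read at Ex/Em 405/460 nm, expressed as triamterene-equivalent signal.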

[15] = biological target: Glucocorticoid receptor (Homo sapiens) (UniProt P04150); assay: qHTS assay to identify small molecule agonists of the glucocorticoid receptor (GR) signaling pathway (AID 720691; active = well fitted activation curve with a large enough effect in the signal ratio in the repeat runs, not every such curve was filed as active; the % refers to the signal ratio; also: % is scaled to controls: 0 for no effect and ±100 for the full control effect)
Chain of Glucocorticoid receptor (Homo sapiens) (P04150 whole entry, looked up): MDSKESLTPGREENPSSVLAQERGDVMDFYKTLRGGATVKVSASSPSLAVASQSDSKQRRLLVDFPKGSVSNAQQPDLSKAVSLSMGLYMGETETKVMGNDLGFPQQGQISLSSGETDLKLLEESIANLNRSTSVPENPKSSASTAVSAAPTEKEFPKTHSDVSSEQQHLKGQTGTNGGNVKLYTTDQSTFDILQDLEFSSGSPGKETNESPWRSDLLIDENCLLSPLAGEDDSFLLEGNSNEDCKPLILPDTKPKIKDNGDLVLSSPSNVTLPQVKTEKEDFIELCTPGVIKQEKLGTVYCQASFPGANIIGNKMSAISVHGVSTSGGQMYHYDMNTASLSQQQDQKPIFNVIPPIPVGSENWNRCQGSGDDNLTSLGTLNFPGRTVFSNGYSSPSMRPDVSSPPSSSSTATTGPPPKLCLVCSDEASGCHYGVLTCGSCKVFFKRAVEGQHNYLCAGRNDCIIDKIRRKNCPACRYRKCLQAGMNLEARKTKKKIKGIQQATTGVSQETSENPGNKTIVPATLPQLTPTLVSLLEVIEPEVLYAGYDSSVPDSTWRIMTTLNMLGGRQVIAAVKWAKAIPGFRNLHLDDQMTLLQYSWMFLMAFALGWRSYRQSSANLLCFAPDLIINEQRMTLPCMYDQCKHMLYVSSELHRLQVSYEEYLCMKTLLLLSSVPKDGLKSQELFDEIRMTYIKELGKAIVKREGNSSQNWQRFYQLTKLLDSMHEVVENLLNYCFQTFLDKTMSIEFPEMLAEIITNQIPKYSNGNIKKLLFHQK
How it was run: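 GR-bla HeLa cells (beta-lactamase reporter under glucocorticoid response element) were plated 4 h at 37 C/5% CO2, given compounds in DMSO, and incubated 18 h at 37 C. LiveBLAzer B/G FRET substrate was added for 2 h at room temperature, then fluorescence intensity read.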

[16] = qHTS assay to test for compound auto fluorescence at 535 nm (green) in HEK293 cells (AID 720680); also: % is scaled to controls: 0 for no effect and ±100 for the full control effect
[17] = biological target: Glucocorticoid receptor (Homo sapiens) (UniProt P04150); assay: qHTS assay to identify small molecule antagonists of the glucocorticoid receptor (GR) signaling pathway (AID 720692; active = well fitted inhibition curve with a large enough effect in the signal ratio in the repeat runs, not every such curve was filed as active; the % refers to the signal ratio; also: % is scaled to controls: 0 for no effect and ±100 for the full control effect)
How it was run: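 GR-bla HeLa cells (beta-lactamase reporter under glucocorticoid response element) were pre-plated 4 h at 37 C, treated with compounds plus 5 nM dexamethasone (final) for 18 h, then read by LiveBLAzer B/G FRET fluorescence after 2 h.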

[18] = qHTS assay for small molecules that induce genotoxicity in human embryonic kidney cells expressing luciferase-tagged ATAD5 - cell viability (AID 651634; calls by dose curve; also: % is scaled to controls: 0 for no effect and ±100 for the full control effect; nearly all actives have a fitted effect of over 25% in size)
How it was run: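 HEK293T cells expressing luciferase-tagged ATAD5 were exposed to compound or DMSO for 15.5 hr at 37C, 5% CO2. Viability was then read as live-cell protease activity by CellTiter-Fluor fluorescence after 30 min at 37C.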

[19] = qHTS assay for small molecule disruptors of the mitochondrial membrane potential (AID 720635); also: potency is read from the fitted curve at half-maximal effect
How it was run: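 HepG2 cells (2,000/well) attached overnight at 37C, then took compound for 1 hr at 37C, 5% CO2. Mito-MPS dye was added for 30 min; fluorescence was read at 490/535 nm (monomers) and 540/590 nm (aggregates).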

CC(C)(C(=O)O)c1ccc(C(O)CCCN2CCC(C(O)(c3ccccc3)c3ccccc3)CC2)cc1 (stereo not given)
inactive: Potency [1] | Potency [2] | Potency [3] | outcome [4] | outcome [5] | Potency [6] | outcome [7] | Potency [8] | outcome [9] | outcome [10] | outcome [11] | outcome [12] | outcome [13] | outcome [14] | Potency [15]

C1=COCCC1
inactive: Potency [1] | Potency [2] | Potency [3] | outcome [4] | outcome [5] | Potency [6] | outcome [7] | outcome [16] | Potency [8] | outcome [9] | outcome [10] | outcome [12] | outcome [13] | outcome [14] | Potency [15] | Potency [17]

c1ccc(-c2ccc(-c3ccccc3)cc2)cc1
inactive: Potency [2] | Potency [18] | Potency [3] | fluorescence, relative to Rose Bengal [4] -0.399% [at 18.6 µM] | fluorescence, % of fluorescein control [5] -0.0708% [at 18.6 µM] | fluorescence, % of triamterene [6] -0.0124% [at 18.6 µM] | fluorescence, % of fluorescent control [7] 0.554% [at 18.6 µM] | fluorescence, % of fluorescein [16] 0.0075% [at 18.6 µM] | fluorescence, % of fluorescent control [8] -0.0624% [at 18.6 µM] | activity change [9] -0.0551% [at 18.6 µM] | fluorescence, % of fluorescent control [10] -0.201% [at 18.6 µM] | fluorescence, % of Rose Bengal [11] -0.0264% [at 18.6 µM] | fluorescence, % of fluorescent control [12] 0.0163% [at 18.6 µM] | fluorescence, % of fluorescein control [13] -0.0394% [at 18.6 µM] | fluorescence, % of fluorescent control [14] -0.024% [at 18.6 µM] | Potency [15]

O=c1[nH]nc(-c2ccc([N+](=O)[O-])o2)o1
inactive: Potency [1] | Potency [2] | outcome [4] | outcome [5] | Potency [6] | outcome [7] | outcome [16] | Potency [8] | outcome [9] | outcome [10] | outcome [11] | outcome [12] | outcome [13] | outcome [14] | Potency [15] | Potency [17]
active: Potency [19] 43.3 µM

CCCN(C1CCN(C(=O)C2CCNCC2)CC1)[C@@H]1CCc2ccc(OC)cc2C1
inactive: Potency [1] | Potency [18] | Potency [3] | outcome [5] | Potency [6] | outcome [7] | outcome [16] | Potency [8] | outcome [9] | outcome [10] | outcome [11] | outcome [12] | outcome [13] | outcome [14] | Potency [15] | Potency [17]

CCOc1ccc2c(c1)C(C)CC(C)(C)N2 (stereo not given)
inactive: Potency [1] | Potency [18] | Potency [3] | outcome [4] | outcome [5] | Potency [6] | outcome [7] | outcome [16] | Potency [8] | outcome [9] | outcome [10] | outcome [11] | outcome [12] | outcome [13] | outcome [14] | Potency [15]

O=C(O)c1ccc2c(c1)nc(C(=O)NC1CCN(C3CC3)CC1)n2Cc1cc(-c2ccc(Cl)s2)on1
inactive: Potency [1] | Potency [18] | Potency [3] | fluorescence, % of fluorescein control [5] -0.0395% [at 18.6 µM] | fluorescence, % of triamterene [6] 0.0005% [at 18.6 µM] | fluorescence, % of fluorescent control [7] 0.147% [at 18.6 µM] | fluorescence, % of fluorescein [16] -0.0247% [at 18.6 µM] | fluorescence, % of fluorescent control [8] 0.0923% [at 18.6 µM] | activity change [9] -0.024% [at 18.6 µM] | fluorescence, % of fluorescent control [10] 0.116% [at 18.6 µM] | fluorescence, % of Rose Bengal [11] -0.135% [at 18.6 µM] | fluorescence, % of fluorescent control [12] -0.029% [at 18.6 µM] | fluorescence, % of fluorescein control [13] -0.0042% [at 18.6 µM] | fluorescence, % of fluorescent control [14] 0.0789% [at 18.6 µM]

O=C(Cl)c1ccc(F)c(Cl)c1
inactive: Potency [1] | Potency [2] | Potency [3] | outcome [4] | outcome [5] | Potency [6] | outcome [7] | outcome [16] | Potency [8] | outcome [9] | outcome [10] | outcome [11] | outcome [12] | outcome [13] | outcome [14]

CC(C)=CCC[C@H](C)CCO
inactive: Potency [1] | Potency [18] | Potency [3] | outcome [4] | outcome [5] | Potency [6] | outcome [7] | outcome [16] | Potency [8] | outcome [9] | outcome [10] | outcome [11] | outcome [12] | outcome [13] | outcome [14]
